# Experimental data reported in PubChem BioAssay AID1159580 (chemical genetic matrix, 2015).
# The whole screen tested about 5,500 compounds, of which about 2,000 (36%) were called active. Roughly 18% stayed inconclusive and do not appear here. Some of the results follow. Unmarked numbers belong to inactive results. No stated cut-off is given here; in the data, active means normalized growth mostly below about 0.91 (no sharp cut-off); inconclusive means no clear call, values can overlap the other calls; inactive means mostly above about 0.92.
# Test: chemical genetic growth profiling, strain panel (AID 1159580);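 further: tested at 20 µM; growth read once vehicle control cultures reached saturation at 30 °C; 1 = growth at the plate median or of vehicle wells; lower values mean less growth of the strain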
# Conditions: S. cerevisiae deletion strains, growth OD
# [1] = locus YAR019C, strain CDC15, hits give low values
# [2] = locus YBL105C, strain PKC1, hits give low values
# [3] = locus YBR135W, strain CKS1, hits give low values
# [4] = locus YBR136W, strain MEC1, hits give low values
# [5] = locus YBR160W, strain CDC28, hits give low values
# [6] = locus YDL017W, strain CDC7, hits give low values
# [7] = locus YDL028C, strain MPS1, hits give low values
# [8] = locus YDL101C, strain DUN1, hits give low values
# [9] = locus YDL108W, strain KIN28, hits give low values
# [10] = locus YDL132W, strain cdc53, hits give low values
# [11] = locus YDL214C, strain PRR2, hits give low values
# [12] = locus YDR052C, strain DBF4, hits give low values
# [13] = locus YDR054C, strain cdc34, hits give low values
# [14] = locus YDR226W, strain ADK1, hits give low values
# [15] = locus YDR477W, strain SNF1, hits give low values
# [16] = locus YER123W, strain YCK3, hits give low values
# [17] = locus YER133W, strain GLC7, hits give low values
# [18] = locus YFL009W, strain cdc4, hits give low values
# [19] = locus YFL029C, strain CAK1, hits give low values
# [20] = locus YFR003C, strain YPI1, hits give low values
# [21] = locus YFR019W, strain FAB1, hits give low values
# [22] = locus YFR028C, strain CDC14, hits give low values
# [23] = locus YGR040W, strain KSS1, hits give low values
# [24] = locus YGR052W, strain FMP48, hits give low values
# [25] = locus YGR092W, strain DBF2, hits give low values
# [26] = locus YHR030C, strain SLT2, hits give low values
# [27] = locus YHR079C, strain IRE1, hits give low values
# [28] = locus YHR082C, strain KSP1, hits give low values
# [29] = locus YHR205W, strain SCH9, hits give low values
# [30] = locus YIL147C, strain SLN1, hits give low values
# [31] = locus YJL095W, strain BCK1, hits give low values
# [32] = locus YJL128C, strain PBS2, hits give low values
# [33] = locus YJL157C, strain FAR1, hits give low values
# [34] = locus YJR016C, strain ILV3, hits give low values
# [35] = locus YJR066W, strain TOR1 (second series), hits give low values
# [36] = locus YJR066W, strain TOR1, hits give low values
# [37] = locus YKL048C, strain ELM1, hits give low values
# [38] = locus YKL067W, strain YNK1, hits give low values
# [39] = locus YKL101W, strain HSL1, hits give low values
# [40] = locus YKL193C, strain SDS22, hits give low values
# [41] = locus YKL203C, strain TOR2, hits give low values
# [42] = locus YLR113W, strain HOG1, hits give low values
# [43] = locus YLR133W, strain CKI1, hits give low values
# [44] = locus YLR403W, strain SFP1, hits give low values
# [45] = locus YML070W, strain DAK1, hits give low values
# [46] = locus YMR001C, strain CDC5, hits give low values
# [47] = locus YMR205C, strain PFK2 (second series), hits give low values
# [48] = locus YMR277W, strain FCP1, hits give low values
# [49] = locus YNL006W, strain LST8, hits give low values
# [50] = locus YNL020C, strain ARK1, hits give low values
# [51] = locus YNL161W, strain CBK1, hits give low values
# [52] = locus YNL183C, strain NPR1, hits give low values
# [53] = locus YNL207W, strain RIO2, hits give low values
# [54] = locus YNL222W, strain SSU72, hits give low values
# [55] = locus YNL307C, strain MCK1 (second series), hits give low values
# [56] = locus YOL078W, strain AVO1, hits give low values
# [57] = locus YOL136C, strain PFK27, hits give low values
# [58] = locus YOR061W, strain CKA2, hits give low values
# [59] = locus YOR119C, strain RIO1, hits give low values
# [60] = locus YOR231W, strain MKK1, hits give low values
# [61] = locus YOR329C, strain SCD5, hits give low values
# [62] = locus YPL031C, strain PHO85, hits give low values
# [63] = locus YPL153C, strain RAD53, hits give low values
# [64] = locus YPL204W, strain HRR25, hits give low values
# [65] = locus YPL209C, strain IPL1, hits give low values
# [66] = locus YPL256C, strain CLN2, hits give low values
# [67] = locus YPR025C, strain CCL1, hits give low values
# [68] = locus YPR106W, strain ISR1, hits give low values
# [69] = locus YPR111W, strain DBF20, hits give low values
# [70] = strain NNK1, hits give low values
# [71] = strain TSCII, hits give low values
smiles,measurement,setting,value
CCOC(=O)C(NC(C)=O)(Nc1ccc(F)c(Cl)c1)C(F)(F)F (stereo not given),normalized growth,[1],0.992
same,normalized growth,[2],0.995
same,normalized growth,[3],0.983
same,normalized growth,[4],0.997
same,normalized growth,[5],0.991
same,normalized growth,[6],0.992
same,normalized growth,[7],0.995
same,normalized growth,[8],0.982
same,normalized growth,[9],0.997
same,normalized growth,[10],0.991
same,normalized growth,[11],1.01
same,normalized growth,[12],0.99
same,normalized growth,[13],0.997
same,normalized growth,[14],0.985
same,normalized growth,[15],1
same,normalized growth,[16],0.933
same,normalized growth,[17],0.994
same,normalized growth,[18],0.991
same,normalized growth,[19],0.994
same,normalized growth,[20],0.992
same,normalized growth,[21],0.973
same,normalized growth,[22],0.979
same,normalized growth,[23],0.988
same,normalized growth,[24],1.14
same,normalized growth,[25],0.97
same,normalized growth,[26],1.19 [resistant] (active)
same,normalized growth,[27],1.15
same,normalized growth,[28],1.14
same,normalized growth,[29],1.01
same,normalized growth,[30],0.99
same,normalized growth,[31],1.14
same,normalized growth,[32],0.963
same,normalized growth,[33],1.01
same,normalized growth,[34],0.998
same,normalized growth,[35],0.997
same,normalized growth,[36],1.18
same,normalized growth,[37],0.998
same,normalized growth,[38],1
same,normalized growth,[39],1.01
same,normalized growth,[40],0.979
same,normalized growth,[41],1.07
same,normalized growth,[42],1.11
same,normalized growth,[43],1.01
same,normalized growth,[44],1.01
same,normalized growth,[45],0.997
same,normalized growth,[46],0.984
same,normalized growth,[47],0.992
same,normalized growth,[48],0.988
same,normalized growth,[49],0.988
same,normalized growth,[50],1.01
same,normalized growth,[51],0.986
same,normalized growth,[52],1.16
same,normalized growth,[53],1
same,normalized growth,[54],0.989
same,normalized growth,[55],1.01
same,normalized growth,[56],0.981
same,normalized growth,[57],0.999
same,normalized growth,[58],1
same,normalized growth,[59],1
same,normalized growth,[60],1.11
same,normalized growth,[61],0.991
same,normalized growth,[62],1
same,normalized growth,[63],0.993
same,normalized growth,[64],0.996
same,normalized growth,[65],0.988
same,normalized growth,[66],1.12
same,normalized growth,[67],0.986
same,normalized growth,[68],0.99
same,normalized growth,[69],0.997
same,normalized growth,[70],1.01
same,normalized growth,[71],0.986
CCOC(=O)C(O)(c1ccc(NC(=O)Nc2ccc(Cl)cc2)cc1)C(F)(F)F (stereo not given),normalized growth,[1],0.993
same,normalized growth,[2],0.985
same,normalized growth,[3],0.997
same,normalized growth,[4],0.985
same,normalized growth,[5],0.99
same,normalized growth,[6],0.989
same,normalized growth,[7],0.987
same,normalized growth,[8],0.982
same,normalized growth,[9],0.986
same,normalized growth,[10],0.993
same,normalized growth,[11],1.03
same,normalized growth,[12],0.984
same,normalized growth,[13],0.986
same,normalized growth,[14],0.993
same,normalized growth,[15],1.01
same,normalized growth,[16],1.01
same,normalized growth,[17],1
same,normalized growth,[18],0.997
same,normalized growth,[19],0.99
same,normalized growth,[20],0.988
same,normalized growth,[21],0.988
same,normalized growth,[22],0.992
same,normalized growth,[23],0.999
same,normalized growth,[24],0.991
same,normalized growth,[25],0.924
same,normalized growth,[26],1.06
same,normalized growth,[27],1.04
same,normalized growth,[28],1.05
same,normalized growth,[29],0.935
same,normalized growth,[30],0.981
same,normalized growth,[31],0.915
same,normalized growth,[32],0.956
same,normalized growth,[33],1
same,normalized growth,[34],0.994
same,normalized growth,[35],0.977
same,normalized growth,[36],1.03
same,normalized growth,[37],1.01
same,normalized growth,[38],0.994
same,normalized growth,[39],0.975
same,normalized growth,[40],0.987
same,normalized growth,[41],1.04
same,normalized growth,[42],0.963
same,normalized growth,[43],1.01
same,normalized growth,[44],0.973
same,normalized growth,[45],0.992
same,normalized growth,[46],0.983
same,normalized growth,[47],0.991
same,normalized growth,[48],0.999
same,normalized growth,[49],1.01
same,normalized growth,[50],1
same,normalized growth,[51],0.998
same,normalized growth,[52],1.01
same,normalized growth,[53],0.983
same,normalized growth,[54],0.979
same,normalized growth,[55],0.924
same,normalized growth,[56],0.982
same,normalized growth,[57],0.992
same,normalized growth,[58],1
same,normalized growth,[59],1.08
same,normalized growth,[60],0.986
same,normalized growth,[61],0.992
same,normalized growth,[62],0.987
same,normalized growth,[63],1.03
same,normalized growth,[64],1
same,normalized growth,[65],0.996
same,normalized growth,[66],1.11
same,normalized growth,[67],0.99
same,normalized growth,[68],0.992
same,normalized growth,[69],0.986
same,normalized growth,[70],0.998
same,normalized growth,[71],0.993
CCOC(=N)c1ccc(F)c(Cl)c1,normalized growth,"locus YAL013W, strain DEP1, hits give low values",1.01
same,normalized growth,"locus YBR229C, strain ROT2, hits give low values",0.995
same,normalized growth,[8],0.992
same,normalized growth,"locus YDL134C, strain PPH21, hits give low values",1.02
same,normalized growth,"locus YDR150W, strain NUM1, hits give low values",1.01
same,normalized growth,"locus YEL061C, strain CIN8, hits give low values",1.01
same,normalized growth,"locus YGR078C, strain PAC10, hits give low values",1.02
same,normalized growth,"locus YGR229C, strain SMI1, hits give low values",1.02
same,normalized growth,[26],1.02
same,normalized growth,"locus YHR087W, strain rtc3, hits give low values",0.995
same,normalized growth,"locus YJR043C, strain POL32, hits give low values",1.02
same,normalized growth,"locus YJR075W, strain HOC1, hits give low values",1.01
same,normalized growth,"locus YLR039C, strain RIC1, hits give low values",1.07
same,normalized growth,"locus YLR058C, strain SHM2 (second series), hits give low values",1.01
same,normalized growth,"locus YLR085C, strain ARP6, hits give low values",1.02
same,normalized growth,"locus YLR262C, strain YPT6, hits give low values",1.06
same,normalized growth,"locus YML094W, strain GIM5, hits give low values",0.981
same,normalized growth,"locus YMR219W, strain ESC1, hits give low values",1.02
same,normalized growth,"locus YMR263W, strain SAP30, hits give low values",1.06
same,normalized growth,"locus YMR307W, strain GAS1, hits give low values",1.07
same,normalized growth,"locus YNL153C, strain GIM3, hits give low values",0.999
same,normalized growth,"locus YNL298W, strain CLA4 (second series), hits give low values",1.06
same,normalized growth,"locus YNL322C, strain KRE1, hits give low values",1.01
same,normalized growth,"locus YNR030W, strain Alg12, hits give low values",1.01
same,normalized growth,"locus YOL006C, strain TOP1, hits give low values",1.06
same,normalized growth,"locus YPL055C, strain LGE1, hits give low values",1.02
same,normalized growth,"locus YPL241C, strain CIN2, hits give low values",0.923
same,normalized growth,"locus YPR135W, strain CTF4, hits give low values",1.05
